# Assay results published in PubChem BioAssay (Tox21).
# Values joined by “and” are separate entries in the source; they are usually repeats but may differ in a detail not shown here. Equal entries are not always repeated. Inconclusive results are not listed. Unmarked numbers belong to inactive results. Active and inactive are the calls of the source. Calls come from the whole dose curve; as a rule, active = well fitted inhibition curve with a large enough effect in the repeat runs; inconclusive = weak or mixed curves; inactive = no such curve, though single readings can be large or run the other way.
# Assay: qHTS assay to identify small molecule antagonists of the estrogen related receptor (ERR) signaling pathway from Tox21 library (AID 1224848); note: nearly all actives have a fitted effect of over 50% in size
# Conditions: ERR reporter cell line, luciferase antagonist mode, 18 h; series mostly up to 92.4 µM; activity, negative = inhibition: at the top concentration
# From the text: U.S. Tox21 Program National Center for Advancing Translational Sciences [NCATS] NIH Chemical Genomics Center [NCGC] U.S. Environmental Protection Agency [EPA] National Institutes of Environmental Health Sciences [NIEHS] National Toxicology Program [NTP] U.S. Food and Drug Administration [FDA] Tox21 Assay Overview: Estrogen related receptors (ERRs), the first orphan nuclear receptors discovered, play an important role in the control of cellular energy metabolism. ERRs are required for high-energy production in response to the environmental challenges. ERR-alpha was also identified as an adverse marker for breast cancer progression; ERR-alpha-positive tumors have a poor prognosis. To screen and to identify environmental compounds that perturb the ERR signaling pathways could provide valuable information for potential therapeutic or preventive measures in the treatment of metabolic disease. For identifying ERR antagonists, ERR cell line (provided by NTP) has been used to screen Tox21 10K library.
# Tox21 Assay Protocol Summary: The ERR cells were dispensed at 2,000 cells/5 ul/well in 1536-well white plates using a Multidrop dispenser. After the assay plates were incubated at a 37 C/5% CO2 incubator for 6 hours, 23 nL of compounds dissolved in DMSO, positive and negative controls or DMSO only was transferred to the assay plate by a pin tool. The plates were incubated at 37 C for 18 hours. 4 ul/well of One-Glo reagent was added into the assay plates using a Flying Reagent Dispenser. After 30-minute incubation at room temperature, the luminescence intensity in the plates was measured using a ViewLux plate reader.
# % is set by controls: 0 for no effect and ±100 for the full control effect; potency is the fitted concentration of half-maximal effect.
SMILES,"activity, negative = inhibition",Potency
S=C=NCc1ccccc1,-27.3%,
O=C(O)C(F)(F)C(F)(F)C(F)(F)C(F)(F)C(F)(F)C(F)(F)C(F)(F)C(F)(F)C(F)(F)C(F)(F)F,10.2%,
COc1cc(CC(C)N)cc2c1OCO2 (stereo not given),-3.63%,
Clc1cc(C(Cl)(Cl)Cl)cnc1Cl,2.26%,
CO/C=C(/C(=O)OC)c1ccccc1COc1cccc(C(F)(F)F)n1,,0.485 µM (active)
CCOP(=S)(Oc1ccc([N+](=O)[O-])cc1)c1ccccc1 (stereo not given),19.3%,
O=C(NC(=O)c1c(F)cccc1F)Nc1ccc(OC(F)(F)C(F)OC(F)(F)F)c(Cl)c1 (stereo not given),-17.7% [at 42.5 µM],
COC(=O)C(Br)CBr (stereo not given),-20.9%,
CCCCC(O)(Cn1cncn1)c1ccc(Cl)cc1Cl (stereo not given),,38.5 µM (active)
CCc1ccc(C(=O)NN(C(=O)c2cc(C)cc(C)c2)C(C)(C)C)cc1,,30.6 µM (active)
C=CC(C)=O,0.908%,
CCCC(Cn1cncn1)c1ccc(Cl)cc1Cl (stereo not given),,30.6 µM (active)
CO/N=C(/C(=O)OC)c1ccccc1COc1ccccc1C,,1.54 µM (active)
COc1nn(C(=O)NS(=O)(=O)c2ccccc2OC(F)(F)F)c(=O)n1C,2.11%,
O=[N+]([O-])c1ccc(F)c([N+](=O)[O-])c1,,43.7 µM (active)
C=CC(=O)OCC(C)O (stereo not given),40.6%,
O=C(O)C1(c2ccc3c(c2)OC[C@H](Cc2ccc(-c4ccccc4)cc2)[C@H]3O)CCCC1,,61.1 µM (active)
CNP(=O)(OC)Oc1ccc(C(C)(C)C)cc1Cl (stereo not given),,48.6 µM (active)
CC/C(=N\OC/C=C/Cl)C1=C(O)CC(C2CCOCC2)CC1=O (stereo not given),1.21%,
C=CCN1CC[C@]23c4c5ccc(O)c4O[C@H]2C(=O)CC[C@@]3(O)[C@H]1C5,-10.6% [at 42.5 µM],

SMILES,"activity, negative = inhibition",Potency
CCOP(=O)(OCC)SCCSCC,,inactive
CO[C@@H]1[C@H](OC(=O)NC(=O)CCl)CC[C@]2(CO2)[C@H]1[C@@]1(C)O[C@@H]1CC=C(C)C,-8.28% [at 19 µM],
C[C@@H]1CC[C@H]2[C@@H](C)C(=O)O[C@@H]3O[C@@]4(C)CC[C@@H]1[C@]32OO4,,0.944 µM (active)
CN1C(=O)C(O)N=C(c2ccccc2)c2cc(Cl)ccc21 (stereo not given),-0.55%,
ClCc1cccc(Cl)c1,-17.2% [at 42.5 µM],
Cc1ccc2ccccc2c1,3.69%,
[CH3][Sn]([CH3])([Cl])[Cl],,69.7 µM (active) and 61.1 µM (active)
c1cc2ccc3cccc4ccc(c1)c2c34,,50.9 µM (active)
CCCCCCCCCCOC(=O)c1ccccc1C(=O)OCCCCCCCCCC,2.55%,
C=CC(=O)OCCCCO,103%,
NC(=O)CI,-29%,
Cl/C=C\C[N+]12CN3CN(CN(C3)C1)C2,-1.12%,
Cc1ccc(N)cc1C,29.7%,
COP(=O)(OC)O/C(=C/Cl)c1cc(Cl)c(Cl)cc1Cl,,22.9 µM (active)
O=C1CN=C(c2ccccc2)c2cc(Cl)ccc2N1CC1CC1,,51 µM (active)
NCC(CC(=O)O)c1ccc(Cl)cc1 (stereo not given),4.98% [at 0.349 µM],
CCCN(CCCl)c1c([N+](=O)[O-])cc(C(F)(F)F)cc1[N+](=O)[O-],-8.45%,
O=Cc1ccc(Cl)cc1Cl,-15.6%,
[O-][Cl+]O,13.2%,
Brc1ccc(Oc2ccccc2)cc1,0.709%,
